Experimental findings from PubChem BioAssay (EPA / NIEHS) are described below.

Holding throughout (conditions): mRNA level, 48 h; actives raise or lower the signal
Read-out in one test: BCL2L11 (gene 10018)
In words: LTEA_HepaRG_BCL2L11: Life Technologies and Expression Analysis (LTEA) Assay for Bcl-2 (BCL2L11) gene using HepaRG (AID 2283473). The method, boiled down:
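Human hepatic HepaRG cultures are treated 48 h with test chemicals (maximum 100 uM, 0.5% DMSO vehicle). Expression of BCL2L11 is measured by qRT-PCR against ACTB, GAPDH and POLR2A, with activity in either direction scored relative to vehicle.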

Read-out in test [1]: Apolipoprotein A-V (APOA5) gene, APOA5 (gene 116519)
In words: LTEA_HepaRG_APOA5: Life Technologies and Expression Analysis (LTEA) Assay for Apolipoprotein A-V (APOA5) gene using HepaRG (AID 2283474). The method, boiled down: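 Concentration-response of APOA5 expression in HepaRG: eight half-log doses to 100 uM, 48 h, qRT-PCR normalized to ACTB/GAPDH/POLR2A, bidirectional fitting with 0.5% DMSO as baseline.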

Read-out in test [2]: Apoptosis regulator Bcl-2 (Homo sapiens) (UniProt P10415)
In words: LTEA_HepaRG_BCL2: Life Technologies and Expression Analysis (LTEA) Assay for Bcl-2 gene using HepaRG (AID 2283475). The method, boiled down: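 Differentiated HepaRG cells in serum-free induction medium were exposed for 48 h to eight half-log concentrations up to 100 uM in 0.5% DMSO, in duplicate. BCL2 mRNA was quantified by TaqMan qRT-PCR normalised to ACTB, GAPDH and POLR2A, with bidirectional fitting versus DMSO.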

Read-out in test [3]: Bcl-2 (BID) gene, BID (gene 637)
In words: LTEA_HepaRG_BID: Life Technologies and Expression Analysis (LTEA) Assay for Bcl-2 (BID) gene using HepaRG (AID 2283476). The method, boiled down:
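Differentiated HepaRG cells in serum-free induction medium were exposed in duplicate for 48 h to eight half-log concentrations up to 100 uM in 0.5% DMSO. BID mRNA was quantified by qRT-PCR, normalized to ACTB, GAPDH and POLR2A.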

Read-out in another test: Caspase-3 (Homo sapiens) (UniProt P42574)
In words: LTEA_HepaRG_CASP3: Life Technologies and Expression Analysis (LTEA) Assay for cysteine-aspartic acid protease (CASP3) using HepaRG (AID 2283477). The method, boiled down:
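Transcript-level assay: CASP3 mRNA in human HepaRG after 48 h treatment, eight half-log concentrations from 100 uM in 0.5% DMSO, quantified by qRT-PCR.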

Read-out in test [4]: Cytochrome P450 (CYP24A1), CYP24A1 (gene 1591)
In words: LTEA_HepaRG_CYP24A1: Life Technologies and Expression Analysis (LTEA) Assay for Cytochrome P450 (CYP24A1) using HepaRG (AID 2283478). Put shortly: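 Gene expression of CYP24A1 by TaqMan qRT-PCR in HepaRG after 48 h treatment, highest concentration 100 uM; activity fitted in both directions relative to DMSO vehicle.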

Read-out in test [5]: Cytochrome P450 (CYP1A2), CYP1A2 (gene 1544)
In words: LTEA_HepaRG_CYP1A2: Life Technologies and Expression Analysis (LTEA) Assay for Cytochrome P450 (CYP1A2) using HepaRG (AID 2283479). The method, boiled down:
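In duplicate wells, HepaRG cultures maintained in 0.5% DMSO were treated 48 h across an 8-point, half-log series topping at 100 uM; phenobarbital (1 mM) served as induction control. Expression was read by qRT-PCR.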

Read-out in test [6]: cysteine-aspartic acid protease (CASP8), CASP8 (gene 841)
Nature of the test: LTEA_HepaRG_CASP8: Life Technologies and Expression Analysis (LTEA) Assay for cysteine-aspartic acid protease (CASP8) using HepaRG (AID 2283480). The method, boiled down:
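HepaRG, 48 h exposure, duplicate wells; 8 conc, half-log from 100 uM, 0.5% DMSO. Serum-free induction medium. CASP8 mRNA by TaqMan qRT-PCR, norm. ACTB/GAPDH/POLR2A; gain/loss fitted vs DMSO.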

Read-out in test [7]: Cytochrome P450 (CYP2B6), CYP2B6 (gene 1555)
In words: LTEA_HepaRG_CYP2B6: Life Technologies and Expression Analysis (LTEA) Assay for Cytochrome P450 (CYP2B6) using HepaRG (AID 2283481). Put shortly:
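Human HepaRG, 48 h dosing, 0.5% DMSO vehicle, top dose 100 uM. CYP2B6 transcript by qRT-PCR, housekeeping-normalized, bidirectional curve fit.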

Read-out in test [8]: Cytochrome P450 2C19 (Homo sapiens) (UniProt P33261)
Nature of the test: LTEA_HepaRG_CYP2C19: Life Technologies and Expression Analysis (LTEA) Assay for CYP2C19 using HepaRG (AID 2283482). The method, boiled down:
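Endpoint: CYP2C19 mRNA change, bidirectional fit vs 0.5% DMSO. Cells: HepaRG, 48 h exposure, eight-point series topping at 100 uM. Quantitation: qRT-PCR normalized to ACTB, GAPDH, POLR2A.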

Read-out in another test: CYP2C8 (gene 1558)
Nature of the test: LTEA_HepaRG_CYP2C8: Life Technologies and Expression Analysis (LTEA) Assay for CYP2C8 using HepaRG (AID 2283483). Put shortly:
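CYP2C8 mRNA induction or loss, by qRT-PCR normalized to ACTB/GAPDH/POLR2A, is read in HepaRG cells after 48 h treatment. Concentrations run from 100 uM down in half-log dilutions, with 0.5% DMSO as vehicle and baseline.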

Read-out in another test: CYP2C9 (gene 1559)
In words: LTEA_HepaRG_CYP2C9: Life Technologies and Expression Analysis (LTEA) Assay for CYP2C9 using HepaRG (AID 2283484). Put shortly: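 Cells plated 48 h, switched to serum-free induction medium, then treated in duplicate for 48 h at eight concentrations (max 100 uM, 0.5% DMSO). RNA then analysed by qRT-PCR for CYP2C9; curves fitted in both directions relative to DMSO.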

Read-out in another test: CYP2E1 (gene 1571)
In words: LTEA_HepaRG_CYP2E1: Life Technologies and Expression Analysis (LTEA) Assay for CYP2E1 using HepaRG (AID 2283485). The method, boiled down:
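HepaRG cells in serum-free induction medium exposed 48 h to test chemicals, 8 half-log concentrations up to 100 uM in 0.5% DMSO, duplicate. CYP2E1 mRNA by qRT-PCR, normalized to ACTB, GAPDH, POLR2A; bidirectional fit versus DMSO.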

Read-out in another test: CYP4A11 (gene 1579)
In words: LTEA_HepaRG_CYP4A11: Life Technologies and Expression Analysis (LTEA) Assay for CYP4A11 using HepaRG (AID 2283486). The method, boiled down: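 Human hepatic HepaRG cultures receive duplicate 48 h exposures across a concentration-response series topping at 100 uM. Expression changes in CYP4A11 are measured by qRT-PCR relative to DMSO controls.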

Read-out in test [9]: Cytochrome P450 3A4 (Homo sapiens) (UniProt P08684)
Nature of the test: LTEA_HepaRG_CYP3A4: Life Technologies and Expression Analysis (LTEA) Assay for CYP3A4 using HepaRG (AID 2283487). Put shortly: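 Differentiated HepaRG cells, plated 48 h, then dosed 48 h in serum-free induction medium with 0.5% DMSO, 8 half-log concentrations up to 100 uM, duplicate. CYP3A4 mRNA by qRT-PCR, normalized to ACTB/GAPDH/POLR2A; bidirectional fit versus DMSO.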

Read-out in test [10]: DNA damage-inducible transcript 3 (DDIT3), DDIT3 (gene 1649)
Nature of the test: LTEA_HepaRG_DDIT3: Life Technologies and Expression Analysis (LTEA) Assay for DNA damage-inducible transcript 3 (DDIT3) using HepaRG (AID 2283488). The method, boiled down:
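Differentiated human HepaRG cells in serum-free induction medium were exposed in duplicate for 48 h to 8 concentrations (top 100 uM, half-log steps, 0.5% DMSO). DDIT3 mRNA measured by TaqMan qRT-PCR, normalized to ACTB/GAPDH/POLR2A; bidirectional fit versus DMSO.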

Read-out in test [11]: Pro-epidermal growth factor (Homo sapiens) (UniProt P01133)
In words: LTEA_HepaRG_EGF: Life Technologies and Expression Analysis (LTEA) Assay for Epidermal growth factor (EGF) using HepaRG (AID 2283489). The method, boiled down: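 Concentration-response mRNA assay: HepaRG cells dosed 48 h (max 100 uM, 0.5% DMSO), EGF measured by qRT-PCR and normalized to ACTB/GAPDH/POLR2A.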

Read-out in test [12]: Early growth response protein 1 (EGR1) transcription factor, EGR1 (gene 1958)
Nature of the test: LTEA_HepaRG_EGR1: Life Technologies and Expression Analysis (LTEA) Assay for Early growth response protein 1 (EGR1) transcription factor using HepaRG (AID 2283490). The method, boiled down: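 Read-out is EGR1 mRNA level by qRT-PCR, normalized to three housekeeping genes and analysed for gain or loss of signal against 0.5% DMSO. Source cells: human HepaRG, treated 48 h at up to 100 uM in half-log dilutions.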

Read-out in test [13]: Ezrin (EZR), EZR (gene 7430)
In words: LTEA_HepaRG_EZR: Life Technologies and Expression Analysis (LTEA) Assay for Ezrin (EZR) using HepaRG (AID 2283491). Put shortly: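 EZR transcript levels came from Fluidigm qRT-PCR and were normalized to three housekeeping genes after 48 h chemical exposure of HepaRG cells. Dosing used an 8-point half-log series with a 100 uM top concentration in 0.5% DMSO, tested in duplicate; both directions were fitted versus vehicle.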

Read-out in test [14]: Cytochrome P450 3A7 (Homo sapiens) (UniProt P24462)
Nature of the test: LTEA_HepaRG_CYP3A7: Life Technologies and Expression Analysis (LTEA) Assay for CYP3A7 using HepaRG (AID 2283492). The method, boiled down: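 qRT-PCR of CYP3A7 in HepaRG lysates after 48 h treatment; concentration-response (8 points, max 100 uM) analysed bidirectionally relative to 0.5% DMSO controls.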

Activity calls are given as the source filed them. The calls were made as follows: active = hit-call score of the fitted dose curve at least 0.9, where 1 is the maximum; inactive = score below 0.9.

Chain of Cytochrome P450 3A4 (Homo sapiens) (P08684 whole entry, looked up): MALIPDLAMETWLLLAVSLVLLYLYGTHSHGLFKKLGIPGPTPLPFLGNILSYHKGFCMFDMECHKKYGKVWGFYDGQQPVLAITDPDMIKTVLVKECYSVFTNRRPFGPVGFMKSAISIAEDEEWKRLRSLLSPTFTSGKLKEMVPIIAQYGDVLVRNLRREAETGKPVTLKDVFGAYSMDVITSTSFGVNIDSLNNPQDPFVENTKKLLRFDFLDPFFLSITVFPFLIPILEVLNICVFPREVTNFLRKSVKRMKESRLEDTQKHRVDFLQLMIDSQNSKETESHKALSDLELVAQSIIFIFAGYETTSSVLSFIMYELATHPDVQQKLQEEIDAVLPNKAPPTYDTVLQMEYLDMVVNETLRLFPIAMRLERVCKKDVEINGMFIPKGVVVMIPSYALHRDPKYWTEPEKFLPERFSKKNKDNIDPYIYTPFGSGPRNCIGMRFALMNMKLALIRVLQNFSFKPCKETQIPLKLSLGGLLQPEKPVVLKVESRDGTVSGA
Chain of Caspase-3 (Homo sapiens) (P42574 whole entry, looked up): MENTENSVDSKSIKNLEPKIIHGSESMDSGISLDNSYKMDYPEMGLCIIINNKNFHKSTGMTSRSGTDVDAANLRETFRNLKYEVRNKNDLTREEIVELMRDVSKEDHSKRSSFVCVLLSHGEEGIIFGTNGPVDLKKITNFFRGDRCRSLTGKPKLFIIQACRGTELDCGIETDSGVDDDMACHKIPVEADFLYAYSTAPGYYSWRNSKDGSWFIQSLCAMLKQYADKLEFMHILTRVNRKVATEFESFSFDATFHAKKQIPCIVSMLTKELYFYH
Chain of Cytochrome P450 3A7 (Homo sapiens) (P24462 whole entry, looked up): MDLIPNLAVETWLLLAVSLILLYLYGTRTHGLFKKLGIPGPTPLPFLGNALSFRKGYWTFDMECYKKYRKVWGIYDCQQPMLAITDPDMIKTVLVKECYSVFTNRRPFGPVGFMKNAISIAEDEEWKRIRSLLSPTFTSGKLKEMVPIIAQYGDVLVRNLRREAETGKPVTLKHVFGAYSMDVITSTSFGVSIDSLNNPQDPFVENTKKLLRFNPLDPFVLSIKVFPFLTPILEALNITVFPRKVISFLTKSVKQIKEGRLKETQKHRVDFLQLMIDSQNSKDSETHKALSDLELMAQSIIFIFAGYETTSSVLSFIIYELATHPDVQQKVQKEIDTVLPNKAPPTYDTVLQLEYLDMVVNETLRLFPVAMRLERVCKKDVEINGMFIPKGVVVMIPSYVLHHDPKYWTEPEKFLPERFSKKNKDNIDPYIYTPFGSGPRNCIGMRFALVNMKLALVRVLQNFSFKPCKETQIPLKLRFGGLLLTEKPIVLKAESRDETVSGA
Chain of Cytochrome P450 2C19 (Homo sapiens) (P33261 whole entry, looked up): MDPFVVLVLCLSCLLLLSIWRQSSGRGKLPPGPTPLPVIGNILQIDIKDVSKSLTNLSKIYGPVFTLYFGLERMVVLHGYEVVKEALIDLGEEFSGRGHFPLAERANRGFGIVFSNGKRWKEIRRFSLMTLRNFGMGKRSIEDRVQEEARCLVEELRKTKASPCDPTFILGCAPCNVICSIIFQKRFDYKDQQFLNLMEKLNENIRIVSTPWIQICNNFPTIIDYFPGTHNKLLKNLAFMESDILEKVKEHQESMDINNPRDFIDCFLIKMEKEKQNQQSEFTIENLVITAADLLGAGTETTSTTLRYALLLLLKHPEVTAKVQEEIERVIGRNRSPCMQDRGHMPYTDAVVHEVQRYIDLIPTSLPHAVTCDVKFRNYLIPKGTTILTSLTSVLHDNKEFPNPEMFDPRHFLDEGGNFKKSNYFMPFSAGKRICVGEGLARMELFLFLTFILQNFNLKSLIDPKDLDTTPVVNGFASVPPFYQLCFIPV
Chain of Apoptosis regulator Bcl-2 (Homo sapiens) (P10415 whole entry, looked up): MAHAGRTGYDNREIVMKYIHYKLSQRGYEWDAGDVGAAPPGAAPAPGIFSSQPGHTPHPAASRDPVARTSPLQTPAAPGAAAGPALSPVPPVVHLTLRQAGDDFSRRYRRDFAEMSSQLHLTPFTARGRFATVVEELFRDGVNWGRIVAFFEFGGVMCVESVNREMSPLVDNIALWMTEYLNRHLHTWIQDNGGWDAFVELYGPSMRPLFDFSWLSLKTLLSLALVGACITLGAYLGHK

In the case of `C=CC(=C)CCC=C(C)C`, the outcome (with BCL2L11 (gene 10018); in test [1]; in test [2]; in test [3]; with Caspase-3 (Homo sapiens); in test [4]) was inactive. The outcome (in test [6]; in test [7]; in [8]; with CYP2C8 (gene 1558); with CYP2C9 (gene 1559); with CYP2E1 (gene 1571)) was inactive. Further, the molecule was classed as inactive (with CYP4A11 (gene 1579); in test [9]; in [10]; in test [11]; in test [12]; in [13]). For the same molecule, in [14], the molecule was classed as inactive. Besides, the AC50 in test [5] was 27.2 µM (active).
Take `Cn1cnc([N+](=O)[O-])c1Sc1ncnc2nc[nH]c12`: the AC50 with BCL2L11 (gene 10018) was 7.34 µM (active); in test [1], 15.8 µM (active); in test [5] it was 0.9 µM (active); in [7] it was 5.23 µM (active); with CYP2C8 (gene 1558), 7.61 µM (active); in the test with CYP2C9 (gene 1559) it was 9.87 µM (active). Further, the AC50 was 1.45 µM (active) with CYP2E1 (gene 1571), 0.324 µM (active) in the test with CYP4A11 (gene 1579), 9.59 µM (active) in [10] and 13 µM (active) in test [12]. For the same molecule, the molecule was called inactive (in test [2]; in test [3]; in the test with Caspase-3 (Homo sapiens); in test [4]; in [6]; in test [11]). Further, the molecule was called inactive in test [13].
Regarding `O=C1OC(=O)C2C3C=CC(C3)C12` (stereo not given), the outcome (in [1]; in [2]; in test [3]; with Caspase-3 (Homo sapiens); in [4]; in test [5]) was inactive. Besides, the molecule was classed as inactive (in [6]; in test [7]; in test [8]; with CYP2C8 (gene 1558); in the test with CYP2C9 (gene 1559); with CYP2E1 (gene 1571)). Besides, the molecule was called inactive (in the test with CYP4A11 (gene 1579); in test [9]; in test [10]; in test [11]; in test [12]; in [13]). The result in [14] was inactive.
As for `NC(=O)NO`, the molecule was classed as inactive (in the test with BCL2L11 (gene 10018); in [1]; in [2]; in test [3]; with Caspase-3 (Homo sapiens); in [6]). Moreover, the molecule was classed as inactive in [10], in [11], in [12] and in test [13].
Consider `CC(C)c1cccc(C(C)C)c1N1C(=O)c2ccc(O)cc2C1=O`, for which the molecule was classed as inactive (with BCL2L11 (gene 10018); in test [1]; in test [3]; in the test with Caspase-3 (Homo sapiens); in test [4]; in test [5]). For the same molecule, the call (in [6]; with CYP2C8 (gene 1558); with CYP2C9 (gene 1559); in test [11]; in [13]) was inactive. In addition, the AC50 is 86.2 µM (active) in test [2]; 88.6 µM (active) in test [7]; 91.5 µM (active) in [8]; 89.7 µM (active) with CYP2E1 (gene 1571); 72 µM (active) in the test with CYP4A11 (gene 1579); 11.6 µM (active) in test [9]. Besides, the AC50 in test [10] was 74.9 µM (active); in test [12], 86.2 µM (active); in test [14], 87.9 µM (active).
`CCOC(=O)COc1ccc2c(c1)CC(NCC(O)c1cccc(Cl)c1)CC2` (stereo not given): the result (in test [1]; in [3]; in the test with Caspase-3 (Homo sapiens); in [4]; in test [5]; in [6]) was inactive. Moreover, the result (in test [8]; in the test with CYP2C8 (gene 1558); with CYP2C9 (gene 1559); with CYP2E1 (gene 1571); with CYP4A11 (gene 1579); in test [9]) was inactive. The outcome in test [10], in [11], in test [12], in [13] and in test [14] was inactive. The AC50 is 45.8 µM (active) in test [2] and 0.947 µM (active) in test [7].

The AC50 is the concentration giving half of the maximal activity seen.
